# In PubChem BioAssay (Tox21):
# Results filed as inconclusive are left out. Values without a mark were called inactive. Calls of active or inactive are those of the source. Calls come from the whole dose curve; as a rule, active = well fitted inhibition curve with a large enough effect in the signal ratio in the repeat runs (not every such curve was filed as active); inconclusive = weak or mixed curves, or effect the other way; inactive = flat fitted curve, though single readings scatter; the % refers to the signal ratio.
# Assay: cAMP Responsive Elements (CRE) small molecule antagonists, cell-based qHTS assay (AID 1963591)
# Conditions: CRE-bla HEK293T, beta-lactamase FRET ratio; series mostly up to 92.4 µM; activity change, negative = inhibition: at the top concentration
# Excerpt: U.S. Tox21 Program National Center for Advancing Translational Sciences [NCATS] Division of Preclinical Innovation [DPI] U.S. Environmental Protection Agency [EPA] National Institutes of Environmental Health Sciences [NIEHS] National Toxicology Program [NTP] U.S. Food and Drug Administration [FDA] Tox21 Assay Overview: CREB (cyclic-AMP Responsive Element Binding Protein) is a cellular transcription factor. It binds to certain DNA sequences called cAMP Responsive Elements (CRE) and regulates the transcription of the genes. […] This cell line can be used to find agonists/antagonists of the cyclic AMP signaling pathway. The activation of the report gene under culture conditions can be detected by fluorescence intensity. This cell line has been used to screen the Tox21 10K compound library to […].
# Tox21 Assay Protocol Summary: CRE-bla Hek 293T cells were suspended in assay medium (DMEM containing 10% dialyzed FBS, 0.1 mM NEAA, 1 mM sodium pyruvate and 25 mM HEPES) and dispensed at 2,000 cells/4 uL /well into 1536-well black wall/clear bottom plates using a Multidrop Combi (ThermoFisher Scientific, Waltham, MA) dispenser. After the assay plates were incubated at 37 C/5% CO2 for 18 hrs, 23 nL of compounds dissolved in DMSO, positive controls or DMSO only was transferred to the assay plate by a pintool workstation (Kalypsys, San Diego, CA), followed by addition of 1 […] uL of 1.25uM NKH477 (0.25 uM as final concentration) in assay medium using a Flying Reagent Dispenser (Aurora Discovery, San Diego, CA). The plates were incubated at 37 C and 5% CO2 for 3 hrs. Then 1 uL of LiveBLAzer B/G FRET substrate (Invitrogen, Carlsbad, CA) was added to each well using Bioraptr Flying Reagent Dispenser (FRD, Aurora Discovery, San Diego, CA). The plates were incubated at room temperature for 2 h.
# % is set by controls: 0 for no effect and ±100 for the full control effect; potency is the fitted concentration of half-maximal effect.
SMILES,"activity change, negative = inhibition",Potency
CC(C)=CCC/C(C)=C/CC/C(C)=C/C(=O)OCC(=O)[C@@]1(O)CC[C@H]2[C@@H]3CCC4=CC(=O)C=C[C@]4(C)[C@H]3[C@@H](O)C[C@@]21C,1.71% [at 42.4 µM],–
CN(C)CCCSc1ccccc1NC(=O)/C=C/c1ccccc1,3.97% [at 42.4 µM],–
CCN1CCN(c2cc(-c3ccc(F)cc3)c3c(n2)CCCCCC3)CC1,1.59% [at 18.9 µM],–
CC(C)=CCC1C(=O)N(c2ccccc2)N(c2ccccc2)C1=O,-5.22% [at 42.4 µM],–
CC(=O)CCc1ccc(O)cc1,3.02%,–
COc1cc(N)c(Cl)cc1C(=O)NC1CCN(CCCOc2ccc(F)cc2)CC1OC (stereo not given),17.4% [at 42.4 µM],–
Cc1cccc(C)c1NC(=O)c1ccccc1C(=O)O,-17.8% [at 42.4 µM],–
O=C(CCN1CCN2CCCC2C1)N1c2ccccc2Sc2ccc(Cl)cc21 (stereo not given),-4.08% [at 18.9 µM],–
Cc1cccc(C(C)(C)C)c1O,9.89%,–
Cc1cc(-c2ccccc2)nnc1NCCN1CCOCC1,1.24% [at 42.4 µM],–
O=S(=O)(c1ccccc1)c1ccc(Cl)cc1,11.1%,–
O=[N+]([O-])c1cccc(I)c1,1.01%,–
NCc1ccco1,2.19%,–
Cc1ccc(NC(N)=O)cc1,1.8%,–
Cc1c(NC(C)C)c(=O)n(-c2ccccc2)n1C,1.01% [at 42.4 µM],–
CCCCCCCCCCn1cc[n+](CCCCCCCCCC)c1C,–,21.7 µM (active)
O=C(OCCCCCOC(=O)c1ccccc1)c1ccccc1,-3.74%,–
COc1ccccc1OC(=O)Oc1ccccc1OC,-11.4% [at 42.4 µM],–
Cc1cc(N)c(S(=O)(=O)O)cc1Cl,0.423%,–
COc1cc2c3cc1Oc1cc(ccc1O)C[C@@H]1c4c(cc(OC)c(O)c4Oc4ccc(cc4)C[C@@H]3N(C)CC2)CC[N+]1(C)C,0.185% [at 42.4 µM],–

SMILES,"activity change, negative = inhibition",Potency
CCCCCCCC/C=C\CCCCCCCCCCCC(=O)O,-18.8%,–
CC(C)(C)c1ccccc1,-0.142%,–
FC(F)(F)C(F)(F)C(F)(F)C(F)(F)C(F)(F)C(F)(F)C(F)(F)C(F)(F)C(F)(F)C(F)(F)F,-8.96% [at 8.39 µM],–
Cc1cccc(C)n1,-0.372%,–
O=C(O)c1cc(Cl)cc(Cl)c1O,13.3%,–
COC(=O)c1ccc(OC)cc1,-1.25%,–
CC(C)CCCC(C)NCCC(C)C (stereo not given),3.03% [at 42.4 µM],–
CCCCN(CCCC)CCCOC(=O)c1ccc(N)cc1,-3.02% [at 42.4 µM],–
Cc1c(C)c2c(c(C)c1OC(=O)CCC(=O)O)CC[C@@](C)(CCC[C@H](C)CCC[C@H](C)CCCC(C)C)O2,1.12%,–
C#CCOC(=O)[C@@H](C)Oc1ccc(Oc2ncc(Cl)cc2F)cc1,10.9%,–
Nc1cccc2c(=O)[nH][nH]c(=O)c12,0.87%,–
CC1=NN(c2ccc(C(=O)O)cc2)C(=O)C1,-0.0896%,–
O=c1[nH]c(=O)n([C@H]2C[C@H](O)[C@@H](CO)O2)cc1I,-7.05% [at 42.4 µM],–
CC(=O)c1ccc(C(C)=O)cc1,0.899%,–
CC[C@H]1OC(=O)[C@H](C)[C@@H](O[C@H]2C[C@@](C)(OC)[C@@H](O)[C@H](C)O2)[C@H](C)[C@@H](O[C@@H]2O[C@H](C)C[C@H](N(C)C)[C@H]2O)[C@](C)(OC)C[C@@H](C)C(=O)[C@H](C)[C@@H](O)[C@]1(C)O,1.49%,–
CCN(CC)CCOc1ccc(Cc2ccccc2)cc1,-4.47% [at 42.4 µM],–
Cc1c(N)cccc1[N+](=O)[O-],-0.858%,–
CC(C)(O)c1ccccc1,-1.76%,–
NC(N)=NC(=O)Cc1c(Cl)cccc1Cl,4.06% [at 42.4 µM],–
O=C1N(c2ccccc2)c2ccccc2C1(Cc1ccncc1)Cc1ccncc1,-3.57% [at 42.4 µM],–
